Screening results (PubChem)
Many of the other results were omitted from the sample, so hits are more common in it than they were.
KDM5B inhibitor: KDM5B demethylase inhibition | Q9UGL1 | KDM5B demethylase, FDH-coupled NADH fluorescence (FDH is formaldehyde dehydrogenase) | Potency, µM (series often up to 57.7 µM), most hits filed as inhibitors | 220,000 tested, 2.6% active; active means well fitted inhibition curve with a large enough effect; further: 0% is about no effect; nearly all actives have a fitted effect of over 70% in size
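Inhibition is measured as reduced NADH fluorescence generation from FDH coupling to formaldehyde release. Truncated KDM5BΔAP at 200 nM final acts on H3K4me3 peptide (12.5 µM in substrate mix) in pH 7.5 HEPES buffer with Tween-20, 30 min, room temperature.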
Starred values were filed as active, the others as inactive; i = inactive. Potency means the concentration at half of the fitted maximal effect.

SMILES | KDM5B inhibitor
O=C1Nc2ccccc2CC12CN(Cc1ccc(F)c(F)c1F)C2 | i
Cc1c(C#N)c(NC(=O)CSc2nncn2-c2ccccc2)n(Cc2ccco2)c1C | i
COc1ccc(NC(=O)N2CCN(c3cnccn3)CC2)cn1 | i
O=[N+]([O-])c1cccc(-c2noc([C@@H]3C[C@@H](O)CN3Cc3ccccc3O)n2)c1 | i
COc1ccc(C(C)NC(=O)c2cc3c(N4CCCC4)nc(C)cn3n2)cc1OC (centres undefined) | i
Cc1ccc(CNC(=O)c2ccc3c(c2)CN(Cc2cc(F)c(F)c(F)c2)CCO3)cc1 | i
CC(=O)Nc1ccc(CN[C@@H]2CO[C@H](CNC(=O)NC(C)C)[C@H]2O)cc1 | i
O=C1Nc2ccc(-c3ccsc3)cc2C(=O)N2C[C@H](O)C[C@@H]12 | i
COc1ccc(C(=O)N2CCCN(c3cc(-c4ccccc4)[nH]n3)CC2)c(C)c1 | i
OCC1(CN2CCCC2)CCN(Cc2ccc(Cl)c(F)c2)CC1 | i
CN(C1CCOCC1)C1CCN(C(=O)c2ccccn2)CC1 | i
CN(Cc1ccc(-c2ccccc2)cc1)C(=O)c1ccc(F)cc1 | i
COc1ccc(NC(=O)CSc2ccc3nnc(CCNC(=O)c4ccccc4)n3n2)cc1 | i
CC(Sc1ccc2c(c1)OCCCO2)C(=O)c1ccc(F)cc1 (centres undefined) | i
Cc1ccc2c(n1)N(C)[C@H](CO)CCN(Cc1ccc(F)c(F)c1)C2 | i
O=C(O)c1ccc(CNCCCN2CCOCC2)cc1 | i
O=C(O)CCCc1ccccn1 | i
Cc1cc(C(=O)NCC2CC2)c2c(C3CCCNC3)noc2n1 (centres undefined) | i
Cc1c(-c2ccc(F)cc2)[nH]c2ccc(CNC(=O)CCN3CCCO3)cc12 | 32µM*
Cc1cccc(CCCCCCCCCCCC(=O)O)c1 | i
C=CCCC(CN1CCCOCC1)Oc1ccc(-c2ccccc2)nn1 (centres undefined) | i
CC(C)C(=O)Nc1ccc(C(=O)CSc2nnc(C3CC3)n2Cc2ccccc2)cc1 | i
O=C(O)CNCc1cccc(F)c1 | i
Cc1noc(C)c1-c1cc(-c2ccccc2O)cn2cncc12 | i
O=C(Cn1ccn2nc(-c3ccc(F)cc3)c(CO)c2c1=O)NCc1ccc(F)cc1F | i
SMILES | KDM5B inhibitor
Cc1ccc(-c2nnc([C@H]3CCN(C(C)C)C3)o2)cc1 | 32µM*
CNC(=O)c1cc(-c2ccc(F)cc2OC)cc2c1OCCN2Cc1cccnc1 | 40µM*
CCn1ncc(CN(C)C(=O)CC2C(=O)NCCN2C(C)C)c1C (centres undefined) | 32µM*
O=C(NC1CC1)c1ccc2nnc(-c3cccnc3)n2c1 | 112µM*
O=C(Nc1ccc(F)c(Cl)c1)c1nc2ccccc2nc1N1CCCCC1 | i
O=C(COc1ccc(F)cc1)NCC1Cn2cccc2CN1Cc1ccccc1 (centres undefined) | 25µM*
COc1ccc(OC)c(Nc2nc3ccccc3nc2NS(=O)(=O)c2ccc(C)cc2)c1 | i
Cc1cc(C(=O)N[C@@H]2CN(c3ccncn3)C[C@H]2CN(C)C)n[nH]1 | i
COc1cc(CN(C(=O)COc2ccccc2C)c2ccccn2)cc(OC)c1OC | i
Cn1c(C(=O)N2CCN(C(=O)C3CCCCC3)CC2)cc2ccccc21 | i
Cc1ccc(N2Cc3c(NCCc4ccc(F)cc4)ncnc3N(C)CC2=O)cc1 | i
Cc1cn2nc(C(=O)Nc3ccc(F)c(C)c3)cc2c(N2CCSCC2)n1 | 32µM*
COC(=O)c1[nH]c2ccc(C)cc2c1NC(=O)c1ccccc1F | i
Cc1ccc(NC(=O)Cn2c(=O)n(CCC(=O)N3CCc4ccccc4C3)c(=O)c3ccccc32)cc1 | i
Cc1ccccc1-c1nc2cnccn2c1NCCC(=O)NC1CCCCC1 | 28µM*
CCc1sc(C(=O)OC(C)C(=O)Nc2cc(C)no2)cc1C (centres undefined) | i
O=C1N[C@H](CC(=O)N2CCc3ccccc3C2)C(=O)Nc2ccccc21 | i
Cc1c(Cl)cccc1NC(=O)c1ccc(NC(=O)C2=CSCCO2)cc1 | i
NC(=O)c1cccnc1N1CCC2(CCCN(Cc3cccc(F)c3F)C2)C1 (centres undefined) | i
COc1ccc(-c2ccc3c(n2)c(=O)ncn3Cc2ccccc2)cn1 | i
COc1cc(OC)c(C2C3=C(CC(C)(C)CC3=O)Nc3ccccc3N2C(C)=O)cc1OC (centres undefined) | i
COC(=O)c1cc(OC(=O)/C=C/c2ccc3ccccc3n2)cc(C(=O)OC)c1 | i
